Tests used:
Test in all cases: PBM binding z-score (relative to random genomic background probes); higher = stronger binding; sequences stand for … in GC…GCGATTGACAGCGTAGAATGAAGG
[1] = test system: PPARg:RXRa DBDmut IVT, anti-RXR (DBD mutation: RXRa K156A/R161A, NR concentration 270 nM, RXRa partner concentration 90 nM)
How it was run: (§1)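 Binding buffer was PBS pH 7.4 with 2% milk, 0.02% Triton X-100, 1 mM DTT, 0.2 mg/mL BSA and 0.4 mg/ml salmon testes DNA. In it, ligand-free nuclear receptor dimers were incubated 1 h on custom Agilent 4×180K protein-binding microarrays carrying double-stranded probes. Antibodies against each partner (one per run) detected binding, and z-scores were calculated against random background probes after regression normalization of scanned fluorescence.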

[2] = test system: PPARg:RXRa IVT, anti-PPARg (NR concentration 270 nM, RXRa partner concentration 90 nM)
How it was run: as §1

[3] = test system: PPARg DBDmut:RXRa IVT, anti-PPARg (DBD mutation: PPARg1 K132A/R137A, NR concentration 270 nM, RXRa partner concentration 90 nM)
How it was run: as §1

[4] = test system: PPARg DBDmut IVT, anti-PPARg (DBD mutation: PPARg1 K132A/R137A, NR concentration 270 nM)
How it was run: as §1

[5] = test system: PPARg homodimer (NR concentration 180 nM)
How it was run: as §1

[6] = test system: PXR:RXRa (NR concentration 270 nM, RXRa partner concentration 90 nM)
How it was run: as §1

[7] = test system: PXR homodimer (NR concentration 270 nM)
How it was run: as §1

[8] = test system: RARa:RXR (NR concentration 270 nM, RXRa partner concentration 90 nM)
How it was run: as §1

[9] = test system: RARa homodimer (NR concentration 270 nM)
How it was run: as §1

[10] = test system: RARb:RXRa (NR concentration 270 nM, RXRa partner concentration 90 nM)
How it was run: as §1

Row | Sequence | PBM binding z-score [1] | PBM binding z-score [2] | PBM binding z-score [3] | PBM binding z-score [4] | PBM binding z-score [5] | PBM binding z-score [6] | PBM binding z-score [7] | PBM binding z-score [8] | PBM binding z-score [9] | PBM binding z-score [10]
1 | CCTCGGAGGACAACAGGAGGTCAGAGCTGCCAGA | 0.299 | 0.564 | -0.994 | -1.03 | 1.72 | 2.02 | 0.105 | 2.3 | 0.364 | 2.84
2 | AGAATGAGGTTACCAAAGATGAGGGAAACGCTTG | 3.67 | 3.1 | 1.29 | 0.621 | 0.657 | 1 | 0.117 | 1.79 | 0.142 | 2.14
3 | CCGACTGGGCCAAGGTTACCATAACGCACAGCCA | 1.61 | 1.71 | 0.193 | -0.788 | 0.313 | 0.153 | -0.166 | 0.508 | -0.101 | 0.98
4 | ACTAGCAGGCCAAATTTGGGTCACTCAAACAAAG | 2.87 | 4.17 | 0.302 | 0.302 | 0.993 | 0.803 | -0.346 | 1.72 | -0.199 | 1.54
5 | TCTTGTAGATCAACAGGAGGTTAGGAAAGATCGA | 1.53 | 0.599 | 0.272 | 0.48 | -0.426 | 0.183 | -0.275 | 0.125 | 0.162 | 0.117
6 | CCGACTGGAGCATAAGGTTACCATAAGCCAGCCC | 0.771 | 0.172 | -0.467 | -1.49 | -0.0887 | 0.241 | -0.0972 | 1.11 | 0.0423 | 0.916
7 | GATACCGGGTCAAGGCCAGAGTACGCGTATTGAT | 2.4 | 4.67 | 0.967 | 0.0234 | 0.895 | 2.62 | 0.124 | 2.97 | 0.054 | 3.9
8 | CCTTACGCGTCACTGACAGGTTATAGCATTTGGA | 0.598 | -0.176 | 0.212 | 0.276 | 0.943 | 0.459 | 0.407 | 0.676 | 1.36 | 0.243
9 | CCTGCTGGGCCATCAGGTCATTGATATCAACGTT | 1.27 | 1.52 | -0.402 | -0.46 | 0.175 | 1.55 | 0.128 | 1.83 | -0.97 | 2.02
10 | TCTCGGAGGACACGAAGGTCCGAGCTTTCCAGAG | 1.24 | -0.478 | -0.785 | -1.37 | -0.731 | -0.253 | -0.438 | -0.322 | -1.26 | 1.56
11 | CAAACTACGTCACGAAAGGTCAAAGTCGAATGAC | 0.398 | 2.49 | 1.4 | 1.92 | 3.68 | 5.52 | 1.91 | 6.35 | 2.63 | 4.43
12 | CAAACTAGGTCACAGAGGTCATAGTCCGTGCGTA | 8.64 | 9.13 | 4.61 | 1.67 | 6.77 | 6.52 | 12.2 | 7.31 | 3.54 | 5.27
13 | TCTGCTAGGTCAACGATAGTCAGCTAATCTGCTA | 4.19 | 4.2 | 0.616 | 0.703 | 0.481 | 1.31 | -0.482 | 1.98 | -0.872 | 3.99
14 | CCTTACGGGTCACTGACAAGTTATAGCATTTGGA | 3.61 | 3.76 | 0.661 | 0.743 | 2.03 | 2.77 | -0.0294 | 3.98 | 1.19 | 3.81
15 | GCTGCTAGGTCAACTCATGGTCAGCTAAAGCTCG | 4.52 | 4.36 | -0.224 | 0.163 | 1.2 | 1.83 | -0.544 | 2.76 | 0.409 | 4.46
16 | TCATATAGGTAATACAAGTGAAAGTCGGCATCTA | 4.19 | 2.25 | 0.992 | 1.83 | 1.46 | 0.916 | 0.336 | 1.3 | 1.79 | 0.7
17 | ACTGGGAGGACAAAGGTCAGAGCTACGCCAGTGA | 0.413 | 3.95 | 0.328 | 0.253 | 4.03 | 4.16 | 0.638 | 5.46 | 1.31 | 4.64
18 | TGTCGGAGGACACGAAAGGTCAGAGCTCGACATC | -0.0424 | 1.74 | 0.729 | -0.228 | 2.53 | 4.04 | 0.82 | 4.12 | 1.52 | 4.31
19 | GATACAGTGTCAAGGCCAGAGTACGCGTATTGAT | 0.318 | 0.795 | 0.0882 | 0.292 | 0.275 | -0.0079 | 0.246 | 0.272 | -0.156 | 1.46
20 | AGAACGAGGGCAATGAGGTGATAGCACGGGTGGC | 3.36 | 3.33 | 0.776 | 0.448 | 0.588 | 1.06 | 0.905 | 0.818 | 0.144 | 2.13
21 | TCTGCTAGGTCAACGATGGTCAGCAAATCTGCTA | 3.85 | 4.18 | 0.827 | 0.166 | 0.381 | 1.47 | -0.599 | 2.12 | -0.686 | 4.26
22 | GCGCGGAGGACAAGGTCAGAGCTTTGTCCGTAGA | -0.241 | 0.514 | -1.67 | -1.56 | 0.0737 | 1.5 | -0.325 | 2.13 | -1.01 | 3.4
23 | CATGCTAGGTCATGGTCAGCTAATCTACAGTATG | 3.61 | 3.51 | 0.62 | 0.712 | 1.58 | 1.4 | -0.662 | 2.58 | 0.163 | 3.92

— the supplement of paper PMC6555819
